In PubChem BioAssay AID1508600 (Functional Genomics Laboratory (NCATS/FGL), 2020) one finds z-score data, which are given here for 108 sequences.

About 3,700 (7%) of roughly 53,000 sequences were called active.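 How the source made its calls: active means gene knockdowns whose robust z-score for IL-1 alpha signal is at least 2 or at most -2, so actives lie on both sides; inactive means the rest.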 Many of the other results were omitted from the sample, so actives are more common in it than they were.

A short description of this experiment: Components of the Cytosolic LPS Sensing Pathway: Gene Identification via Genome-wide siRNA Screen.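 Further: robust z of the log signal after scaling to non-targeting control siRNA wells of the plate.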 The conditions noted are these: RAW264.7 macrophages, IL-1a HTRF, actives lie on both sides, screened at 100 nM (by protocol), cells primed 5 h with Pam3CSK4 first. The method in brief:
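Cells (RAW264.7, 1×10^4 per well) were transfected with siRNA at 100 nM and cultured 48h at 37 degrees C. Pam3CSK4 was added for 5 hours; LipidA transfection followed for 24 hour. IL-1a was then measured by HTRF.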
Background: TR-FRET usually uses a lanthanide donor and a delayed reading to cut background.
On to GAACUACCUGGACUUCCACTT against Cox6b1, for which the z-score is 2.5 (active).
GGGAUACUCCAAGUUCCAUTT against Muc4: the z-score is 2.85 (active).
For the sequence GGACUUCGACAAACUGAAGTT against Zfp532, the z-score is 0.547 (inactive).
The same measure for GGCGAUUUCAACUGAAAAUTT against Jakmip1: 0.548 (inactive); for CCUCCUCUCUGUUUUCUACTT against Olfr699: -1.16 (inactive).
For the sequence GGGCAAAAGUACUUUGACUTT against Ensa, the z-score was 2.2 (active).
As to GGAGAUGGCUAUAUUCUGATT against Lipa, the z-score was 0.0668 (inactive).
As for GGAAUACAUUCCUUUUAAGTT against Gpx3, the z-score is -1.27 (inactive).
The same measure for GCCUUUUGUACUAAGGUCCTT against Zfp715: 1.65 (inactive); for GGGCCAUUGUCAAGGUGAUTT against Olfr632: -0.408 (inactive); for GGUCCCAUUCAGUGUGUGUTT against Cdk10: 2.98 (active).
The same measure for GCACUCAGCUAGGUGAAGATT against Hnrnpul1: -0.186 (inactive); for GGAAAUGAAGACAUACCUGTT against Olfr175: 0.741 (inactive).
The same measure for GGUUUUCCCACAUGUCAGATT against Zmat5: 0.805 (inactive).
For GCUGGUUGUAGUAAAACAGTT against Resf1, the z-score is -1.29 (inactive).
The same measure for GGACCAGAUUGCUAAUGAGTT against Fam13a: -0.0932 (inactive); for GGAAAAAAACUUGCUGGAUTT against Ppp3ca: -0.681 (inactive).
With GGCCUGUCCAAAGAAGUGATT against E2f3, the z-score was 2.2 (active).
The same measure for GGCUGUGCUACAGUUUCUCTT against Get4: -0.498 (inactive); for CGAGUUUAAAGUGAGAAGATT against Pou1f1: 0.488 (inactive).
The same measure for CCAGUAAACCUACAUGUUCTT against Htr3b: -0.024 (inactive); for GGAUCAAUCCACAGACGACTT against Dbr1: 1.56 (inactive); for GGCUGCUGUUAACAAGCUGTT against Wdr13: -2.41 (active).
The same measure for GCUCUAUGGAGACCUAAAGTT against Sdha: -0.378 (inactive); for GCCAUAUGCUAUCAAGAUGTT against Pskh1: -0.715 (inactive); for CCACCAUCAUGAGAGAGGATT against Olfr350: 0.00462 (inactive).
With CCCAUGGAAUGAAAACAACTT against Gm4894, the z-score was 2.58 (active).
The same measure for GGAAGAAAUGGAAUUGAAGTT against Pcdhga6: 0.649 (inactive).
As to GGCAAAAUGAAGAAGCUGATT against Hdac6, the z-score is -1.3 (inactive).
The same measure for GCUAACUGCACUCCGAGAUTT against Asap1: -0.266 (inactive); for GGAGGUCUACAUUUAUUAATT against Dera: 1.31 (inactive); for GGAGACUCCAACUACUUCATT against Sycp1: 1.23 (inactive).
The same measure for GGUCCGAAAGGCAGCUAUATT against Fcer1g: -2.17 (active); for GCAUUACACUGUUAAUGUUTT against Gopc: -0.138 (inactive).
In the case of GGAUGUAAAGAGGAAUCUCTT against Abca16, the z-score was -0.748 (inactive).
With GGAGAUGAAGAAGAUAUUGTT against Smoc2, the z-score was -0.764 (inactive).
For GGAGAAAGCUUACUGCCUUTT against Lrrc6, the z-score was -0.959 (inactive).
The same measure for GGGAAAUUAUUACCAAAAGTT against N4bp1: -0.83 (inactive).
The same measure for GGAGAUGCCAGAGGUCAAATT against Gzmk: 2.08 (active); for GAUUUUCCUGCUCACAAUGTT against Olfr1269: 1.03 (inactive); for GGUUUCAGAGCUAAACCCUTT against Larp4b: 0.235 (inactive).
For CCAUAUCUAUGAUAUGGUUTT against Piezo2, the z-score is -2.18 (active).
In the case of GCUACAGCAGACAUAGAAATT against Sparcl1, the z-score was 0.0109 (inactive).
For the sequence GGUCAUUGAAAACUGUGCGTT against Sardh, the z-score is -1.04 (inactive).
Consider GGCAGCUUUGGAACAACUATT against Zc3h14, for which the z-score is -0.477 (inactive).
The same measure for GCACGAGAGACAUUUCUCCTT against Kat7: -2.32 (active); for GGCUGAGAAAACCAAAGGGTT against Cfdp1: 1.9 (inactive).
For CCAUACAAGAGUGACAGUUTT against Olfr810, the z-score is -0.736 (inactive).
Regarding GGACUACUCUGCCAGAUGGTT against Fam71f1, the z-score was 0.0252 (inactive).
Consider GGAACCAGUAUCCUGACAUTT against Prop1, for which the z-score is -0.592 (inactive).
Consider GGACUGUUUUAGAUUACUUTT against Klra4, for which the z-score is 0.968 (inactive).
For the sequence GCGAGUGCUAACAUGAAAGTT against Sar1a, the z-score is -0.0783 (inactive).
The same measure for GGCAGAGACCUCAAAACCATT against Selplg: -2.33 (active).
GCCAAACAUUGGUGGACAUTT against H2-D1: the z-score is 0.835 (inactive).
The same measure for “GCUUACUACCAUUGGGAAUTT against Samt2”: 1.65 (inactive).
The same measure for GGUCUUCUCCAAGAUCUUCTT against Cyp26b1: 1.03 (inactive); for GCUCGAUUGACCUCAUUCATT against Rhbdf2: -2.45 (active).
GCGCAAAGAUGGCUAUUGCTT against Adamts3: the z-score was 1.42 (inactive).
The same measure for GGUGGCAGACUGUGUUUAUTT against B3gnt8: -2.08 (active).
As to GGGAUCAUCUCUUUUGCUGTT against Olfr720, the z-score was -1.33 (inactive).
In the case of GGUGACAAAAAGUCAAAGATT against Dis3l2, the z-score is -0.542 (inactive).
Take GGACCUAAACAACGUGUUGTT against Klf2: the z-score was 2.74 (active).
The same measure for GCUUUGGACAAUAAGAAGUTT against Cdkl1: -0.838 (inactive); for CCAUAUGGCUUGUGGCAGATT against Scn1b: -0.245 (inactive).
The same measure for GCAAAUGCACACUCUAGGATT against Ptprn2: -0.0741 (inactive); for GGGACAAAACCUUGAUGGUTT against Vmn1r200: -0.254 (inactive).
Consider GCAACGAGCAAAAAGCAUGTT against Htr2a, for which the z-score is -0.794 (inactive).
For the sequence GGUGGGUCAAUGAUCCAGGTT against Fabp9, the z-score is -2.11 (active).
Turning to GCAGCUUGAGUUCUCGAAUTT against BC049715, the z-score is 0.971 (inactive).
The same measure for GCAGUGUAUUGGUAAUCAATT against Olfr630: 1.44 (inactive); for CGGAGGUGGCUAUAAAAAUTT against Sik2: 0.0967 (inactive); for GGCAUUCGAAGGGACAGAUTT against Arg2: -2.06 (active).
As for GGUGAAACUAAAAAUGGUCTT against Egfl6, the z-score was -1.07 (inactive).
As for GGUCAACCAUUCCUCUUGATT against Ccdc9b, the z-score was 0.409 (inactive).
The same measure for GGCGAUCCUUACUCCAAUGTT against Zfp90: 0.143 (inactive); for CCAAAAGAGUUUUACAGGGTT against Lhx9: -0.119 (inactive); for GGAAAUGACGACUACCAAGTT against Tspyl4: 2.74 (active).
In the case of GGAUAGCUCAUGAUGCUGUTT against Usp13, the z-score is -0.885 (inactive).
For the sequence GCUAGAUUUGAUGGUUCAGTT against Cacng5, the z-score is -1.62 (inactive).
The same measure for GGUGUGGUCAUUCCAAAUGTT against Ms4a8a: 0.042 (inactive); for GGUAUUACAAGGUCAUAUCTT against Nol12: -0.357 (inactive); for GCCACAUUCUUCUCAACCUTT against Tas2r106: -2.14 (active).
For UACAUUAGUAGAAUGGAGGTT against Mageb3, the z-score was -0.598 (inactive).
The same measure for GGGAAAAGAUUCAGCUAGATT against Ntn4: -1.16 (inactive); for GGACACAGACAUCCUCUUGTT against Sult5a1: 1.04 (inactive); for GCAGCAAUACAUCCUUCAUTT against Cdh1: 1.12 (inactive).
The same measure for GGUAGUGUCUAACUUCUGGTT against Zkscan17: 2.13 (active); for GCUGUUUUACCUUAAUCCCTT against Tnfsf18: 0.601 (inactive); for GCCACACAGUGUGAUCCAATT against Nrip2: -1.33 (inactive).
The same measure for GGAGGUAAAGAUCAUGUCATT against Ddr1: -1.39 (inactive).
Turning to GAAAUCAGAAGAAAUGAAGTT against Phgr1, the z-score was -0.451 (inactive).
The same measure for GCCAAAUAAUCUGAAAGCCTT against Rpl28: 0.309 (inactive).
Turning to CCUGAUCUUGCACUCGAUGTT against Tbx6, the z-score is 0.422 (inactive).
The same measure for CCAGUACAAAGCCACAAUATT against Rab7: 5.54 (active); for CCUUUUUUAUAUCCACUCATT against Bahcc1: 1.22 (inactive).
The same measure for GGACAAUGGGAGCUAUCGATT against Gpld1: -1.73 (inactive); for GGAGUUCUUGGUCUCUUUGTT against Fam214a: -0.124 (inactive); for GGAGCUGGAGAAGUUACUUTT against Amigo3: 2.06 (active).
The same measure for GGUCAGAGUGCCUCUUGAATT against Slc7a5: -0.8 (inactive); for GCCGUCAGAUGACAACUAGTT against Lta: 0.481 (inactive).
For the sequence GCCUGGUUAAGGCAUGAUATT against Gm4884, the z-score was 2.63 (active).
Take GGAUGAGGACAAGUGCUCUTT against Agpat4: the z-score was -3.47 (active).
The same measure for CGCAGUAGCGAAGAAUUACTT against Sel1l3: 2.46 (active); for GGAGUCCUUUCGUUCUAUCTT against Rab2a: -0.319 (inactive).
The same measure for GCUCGAUCAUGGGCCUAUATT against Crls1: -0.189 (inactive); for GCGAAUCUCCACAAGAUGGTT against 2300002M23Rik: -0.0187 (inactive); for GCUGUUCGUGAGGAUAACCTT against Yipf1: 1.2 (inactive).
As for CCCGGUUCUUAGGUUUGUATT against Prr15l, the z-score was 1 (inactive).
